{"source": "paper PMC5540273", "about": "(PLoS ONE, 2017);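 further: KINOMEscan kinase panel screen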"}
{"system": "EIF2AK1", "conditions": "concentration: 1 μM, replicates: in singlicate; n = 1", "units": {"%Inh": "%"}}
{"smiles": "O=C(c1ccc(-c2cc(-c3c[nH]nc3-c3ccccn3)ccn2)cc1)N1CCOCC1", "note": "[GW812171]", "%Inh": 0}
{"smiles": "CC(=O)Nc1ccc(COc2ccc(Nc3ccnc4cc(-c5ccccn5)ccc34)cc2)cc1.Cl", "note": "[GW440148]", "%Inh": 0}
{"smiles": "O=C(NOCC1CC1)c1ccc(F)c(F)c1Nc1ccc(I)cc1Cl", "%Inh": 0}
{"smiles": "COc1ccc(Nc2nccc(N3CCC(NC(=O)Nc4cc(C)ccc4C)C3)n2)cc1", "note": "(stereo not shown) [GSK1379741]", "%Inh": 0}
{"smiles": "Cc1ccc(C(=O)NCC(N)=O)cc1-n1c(C)cc(OCc2ccc(F)cc2F)c(Br)c1=O", "%Inh": 0}
{"smiles": "Cl.Nc1ncnc2occ(-c3ccc(NC(=O)Nc4cc(C(F)(F)F)ccc4F)cc3)c12", "note": "[SB-707548]", "%Inh": 0}
{"smiles": "Nc1nc(-c2ccc3c(N)n[nH]c3c2)cc(N2CCCC2)n1", "note": "[GSK2227430]", "%Inh": 0}
{"smiles": "CN(C1=C(c2ccccc2)C(=O)NC1=O)c1ccccc1", "note": "[SB-334860]", "%Inh": 6}
{"smiles": "CN1c2ccc(CNc3ccc(F)cc3)cc2-c2c(cnn2C)S1(=O)=O", "%Inh": 0}
{"smiles": "COc1ccc(S(=O)(=O)NC2CCN(c3cc(C)nc(Nc4cccc(C#N)c4)n3)CC2)cc1.O=C(O)C(F)(F)F", "note": "[GSK1653539]", "%Inh": 0}
{"smiles": "O=c1cc(N2CCOCC2)nc2n(Cc3cccc(Cl)c3Cl)c(C3CC3)nn12", "note": "[GSK2358994]", "%Inh": 0}
{"smiles": "N#Cc1ccc(-c2cc(-c3c[nH]nc3-c3ccccn3)ccn2)cc1", "note": "[GW693028]", "%Inh": 6}
{"smiles": "O=C(Nc1cccc(-c2nn3ncccc3c2-c2ccnc(Nc3cccc(C(F)(F)F)c3)n2)c1)c1c(F)cccc1F", "note": "[GSK299495]", "%Inh": 18}
{"smiles": "CCc1ccnc(/C=C/c2n[nH]c3cc(Sc4ccccc4C(=O)NC)ccc23)c1", "%Inh": 14}
{"smiles": "Nc1nccc(-c2c(-c3ccc(F)cc3)ncn2C2CCN(CC(F)(F)F)CC2)n1", "note": "[SB-236560]", "%Inh": 20}
{"smiles": "Cc1cn2c(=O)cc(N3CCOCC3)nc2n1Cc1cccc(Cl)c1Cl", "note": "[GSK2334006]", "%Inh": 2}
{"smiles": "COc1ccc(COc2cc(-n3cnc4ccccc43)sc2C(N)=O)cc1", "note": "[GSK1024304]", "%Inh": 0}
{"smiles": "Fc1ccc(-c2ncn(CCCN3CCOCC3)c2-c2cccnc2)cc1", "note": "[SB-211743]", "%Inh": 0}
{"smiles": "CN1c2ccc(NCc3ccc(F)cc3)cc2-c2c(cnn2C)S1(=O)=O", "%Inh": 0}
{"smiles": "O=C(NCCNc1ccnc(Nc2ccc(F)cc2)n1)c1cc2ccccc2s1", "note": "[GSK1379874]", "%Inh": 0}
{"smiles": "Cc1cccc(-c2nc(Nc3ccc4ncsc4c3)c3ccccc3n2)n1", "note": "[GW867588]", "%Inh": 0}
{"smiles": "NCC(NC(=O)c1cc(-c2cn[nH]c2)c(-c2ccnc3[nH]ccc23)s1)c1ccccc1.O=C(O)C(F)(F)F.O=C(O)C(F)(F)F", "note": "(stereo not shown) [GSK1325775]", "%Inh": 0}
